# In PubChem BioAssay:
# This is one part of the list. A number with no mark means an inactive call. Activity calls are given as the source filed them. Rule as the data show it, unless noted: active = activation above about 8.9%; inactive = the rest.
# Columns and labels:
# [1] = system: HIV-1 integrase (multimerization); experiment: HIV-1 IN multimer formation enhancers, counter-screen for LEDGF/p75 integration inhibitor project, biochemical, TR-FRET (AID 1053131); settings: TR-FRET HIV-1 integrase multimerization, at 7.7 µM, active compounds read high
# [2] = TR-FRET optical interference artefacts, confirmation, artefact control for LEDGF/p75-dependent integration inhibitor project, biochemical, HIV-1 IN multimerization (AID 1053135;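 active = inhibition above the mean over all tested compounds plus 3 SD, which no compound reached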;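 also: 0% = integrase with antibodies and DMSO and 100% = antibodies without integrase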); settings: TR-FRET optical interference counterscreen, at 7.7 µM, active compounds read high
# [3] = system: HIV-1 integrase / human LEDGF/p75 complex; experiment: inhibitors of HIV-1 IN-LEDGF/p75 DNA integration, confirmation, biochemical, TR-FRET (AID 1053136; in the data active = inhibition above about 14%); settings: TR-FRET LEDGF/p75-dependent HIV-1 integration, at 3.7 µM, active compounds read high
# [4] = system: Fam108b (Abhd17b) serine hydrolase [Mus musculus]; experiment: mouse Fam108b serine hydrolase inhibitors, confirmation, counter-screen for RBBP9 inhibitor project, biochemical, fluorescence polarization, triplicate (AID 1978;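 active = inhibition above a limit from the primary screen, the mean over all compounds plus 3 SD, cut at about 19% in these data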;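 also: 0% = median of active Fam108b wells and 100% = catalytically dead S170A mutant; inhibitors free the probe so polarization falls as inhibition rises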); settings: recombinant Fam108b, FP-Rh probe fluorescence polarization; at 9.51 µM; active compounds read high
# [5] = molecular target: Bcl-2-like protein 1 (Homo sapiens) (UniProt Q07817); experiment: Bcl-xL inhibitors blocking Bim BH3 binding, confirmation, counter-screen for MCL1 inhibitor project, biochemical, fluorescence polarization (AID 2166;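 active = inhibition above a cutoff equal to the mean inhibition of all tested compounds plus 3 SD, cut at about 30% in these data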); settings: GST-Bcl-xL / FITC-Bim BH3 peptide FP binding; at 10.9 µM; active compounds read high
# Chain of Bcl-2-like protein 1 (Homo sapiens) (Q07817 whole entry, looked up): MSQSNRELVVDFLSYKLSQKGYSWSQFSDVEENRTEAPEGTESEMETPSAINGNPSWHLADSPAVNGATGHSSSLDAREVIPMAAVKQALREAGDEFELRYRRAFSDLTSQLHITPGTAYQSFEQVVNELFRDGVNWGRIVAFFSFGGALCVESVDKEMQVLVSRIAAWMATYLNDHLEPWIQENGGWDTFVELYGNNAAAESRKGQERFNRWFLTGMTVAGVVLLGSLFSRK
# [6] = molecular target: Induced myeloid leukemia cell differentiation protein Mcl-1 (Homo sapiens) (UniProt Q07820); experiment: inhibitors of MCL1 binding to BIM-BH3, confirmation, biochemical, fluorescence polarization, triplicate (AID 2168;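 active = inhibition above the average of all tested compounds plus 3 SD, cut at about 40% in these data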;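 also: 0% = DMSO wells and 100% = unlabeled Bim-BH3 control peptide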); settings: GST-MCL1 / FITC-Bim-BH3 fluorescence polarization; at 10.9 µM; active compounds read high
# Chain of Induced myeloid leukemia cell differentiation protein Mcl-1 (Homo sapiens) (Q07820 whole entry, looked up): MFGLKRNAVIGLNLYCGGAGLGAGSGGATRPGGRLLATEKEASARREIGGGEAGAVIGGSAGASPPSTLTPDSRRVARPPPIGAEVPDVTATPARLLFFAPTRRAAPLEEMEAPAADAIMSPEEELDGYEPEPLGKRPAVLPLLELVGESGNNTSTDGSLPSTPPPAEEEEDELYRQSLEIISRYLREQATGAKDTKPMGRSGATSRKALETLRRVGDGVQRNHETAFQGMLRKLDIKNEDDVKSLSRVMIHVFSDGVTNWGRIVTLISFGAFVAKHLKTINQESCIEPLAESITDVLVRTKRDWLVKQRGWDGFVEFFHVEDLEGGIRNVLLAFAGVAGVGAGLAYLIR
# [7] = molecular target: Platelet-activating factor acetylhydrolase (Homo sapiens) (UniProt Q13093); experiment: pPAFAH (PLA2G7) enzyme inhibitors, confirmation, biochemical, fluorescence polarization, human (AID 463230;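 active = mean inhibition of the triplicate above the hit cutoff set for the earlier primary screen, cut at about 25% in these data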;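 also: 0% = enzyme with DMSO and 100% = wells lacking pPAFAH enzyme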); settings: recombinant pPAFAH, FP-Rh probe fluorescence polarization; at 3.39 µM; active compounds read high
# Chain of Platelet-activating factor acetylhydrolase (Homo sapiens) (Q13093 whole entry, looked up): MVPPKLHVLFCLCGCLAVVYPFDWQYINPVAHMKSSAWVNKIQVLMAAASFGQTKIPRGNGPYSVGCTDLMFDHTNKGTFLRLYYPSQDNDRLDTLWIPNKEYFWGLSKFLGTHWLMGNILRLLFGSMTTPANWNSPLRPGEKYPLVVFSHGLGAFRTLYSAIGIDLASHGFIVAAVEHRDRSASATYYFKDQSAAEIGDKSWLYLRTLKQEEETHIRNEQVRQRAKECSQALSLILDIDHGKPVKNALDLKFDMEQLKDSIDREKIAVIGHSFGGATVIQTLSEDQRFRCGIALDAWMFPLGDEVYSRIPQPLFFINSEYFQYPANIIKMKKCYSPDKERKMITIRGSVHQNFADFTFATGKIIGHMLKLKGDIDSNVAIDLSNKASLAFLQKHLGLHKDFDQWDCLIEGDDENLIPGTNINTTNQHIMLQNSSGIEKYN
# [8] = molecular target: Glutathione S-transferase omega-1 (Homo sapiens) (UniProt P78417); experiment: GSTO1 inhibitor hit confirmation, counter-screen for RBBP9 inhibitor project, biochemical, fluorescence polarization, triplicate (AID 2176;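 active = inhibition above the primary screen's cutoff, its mean inhibition plus 3 SD, cut at about 35% in these data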;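 also: loss of polarization as inhibitors block binding of rhodamine sulfonate ester activity probe; 0% = GSTO1 with DMSO and 100% = wells lacking GSTO1 enzyme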); settings: recombinant GSTO1, probe fluorescence polarization; at 5.96 µM; active compounds read high
# Chain of Glutathione S-transferase omega-1 (Homo sapiens) (P78417 whole entry, looked up): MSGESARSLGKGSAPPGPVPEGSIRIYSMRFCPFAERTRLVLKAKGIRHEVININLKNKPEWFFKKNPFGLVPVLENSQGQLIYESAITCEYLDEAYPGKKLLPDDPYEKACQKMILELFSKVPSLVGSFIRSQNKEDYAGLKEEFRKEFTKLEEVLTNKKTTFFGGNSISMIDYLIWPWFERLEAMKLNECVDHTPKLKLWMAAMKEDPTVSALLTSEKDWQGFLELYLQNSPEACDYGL
smiles,measurement,setting,value
COc1ccc(NC(=O)C(NC(C)=O)C(=O)NCc2ccccc2Cl)cc1 (stereo unspecified),activation,[1],-0.36%
same,inhibition,[2],1.86%
same,inhibition,[3],2.33%
Cc1ccc(-c2nn(-c3ccccc3)cc2/C=C2\SC(=S)N(CCCCCC(=O)O)C2=O)o1,activation,[1],97.9% (active)
same,inhibition,[2],-492%
same,inhibition,[3],41.5% (active)
COc1ccc(S(=O)(=O)N2CCCCC2)cc1C(=O)NC1CCS(=O)(=O)C1 (stereo unspecified),activation,[1],-2.17%
same,inhibition,[2],10.9%
same,inhibition,[3],-3.25%
O=C(O)c1ccc(NN=CC2=C(N3CCOCC3)/C(=C/c3ccccc3)CC2)cc1,activation,[1],3.07%
same,inhibition,[2],-10.9%
same,inhibition,[3],16.6% (active)
COc1ccc(C(=O)/C=C/c2ccc(-c3ccccc3)cc2)cc1CSCC(=O)O,activation,[1],-1.35%
same,inhibition,[2],6.82%
same,inhibition,[3],21.8% (active)
O=C(Nc1nnc(-c2ccco2)o1)c1ccc(S(=O)(=O)N2CCOCC2)cc1,activation,[1],0.8%
same,inhibition,[2],-4.01%
same,inhibition,[3],-5.04%
Cc1cc(SCC(=O)NCCN2C(=O)CSC2=O)nc2ccccc12,activation,[1],0.99%
same,inhibition,[2],-4.97%
same,inhibition,[3],1.78%
Cc1cc(C)c2nc(-c3ccco3)cc(C(=O)O)c2c1,activation,[1],2.58%
same,inhibition,[2],-12.9%
same,inhibition,[3],63.6% (active)
COCCn1nnnc1C(c1cc2ccc(OC)cc2[nH]c1=O)N1CCc2ccccc2C1 (stereo unspecified),activation,[1],0.07%
same,inhibition,[2],-0.28%
same,inhibition,[3],0.92%
NC1=NN(c2cccc(C(=O)O)c2)C(=O)C1,activation,[1],12.3% (active)
same,inhibition,[2],-62%
same,inhibition,[3],-2.77%
COC(=O)C1=C(C)N(C)C(=O)NC1c1ccc([N+](=O)[O-])o1 (stereo unspecified),activation,[1],0.76%
same,inhibition,[2],-3.75%
same,inhibition,[3],0.3%
COc1cc(-c2nnc(NC(=O)CS(=O)(=O)c3ccc(Cl)cc3)o2)cc(OC)c1OC,activation,[1],0.46%
same,inhibition,[2],-2.3%
same,inhibition,[3],4.63%
CN(C)c1ccc(C(CC(=O)O)C(=O)O)cc1 (stereo unspecified),activation,[1],3.35%
same,inhibition,[2],-16.9%
same,inhibition,[3],0.73%
O=C(CN(C(=O)c1csnn1)c1cccc(Cl)c1)NC1CCCC1,activation,[1],-0.52%
same,inhibition,[2],2.68%
same,inhibition,[3],3.72%
CSc1nc(N)c(C#N)c(-c2ccccc2Cl)c1C#N,activation,[1],-0.67%
same,inhibition,[2],3.41%
same,inhibition,[3],0.36%
Cc1ccc(C(=O)NC(=S)Nc2ccc3[nH]c(=O)[nH]c3c2)cc1C,activation,[1],-3.75%
same,inhibition,[2],19%
same,inhibition,[3],14.8% (active)
CCn1nc(C)c(CN2CCN(Cc3ccc(OC)c(C)c3C)C(CCO)C2)c1C (stereo unspecified),activation,[1],-0.07%
same,inhibition,[2],0.39%
same,inhibition,[3],-3.09%
NC(=O)c1ccccc1NC(=O)c1ccccc1F,activation,[1],1.09%
same,inhibition,[2],-4.33%
same,inhibition,[3],-4.54%
COc1ccc(Cn2cc(CN3CCS(=O)(=O)N(Cc4ccc(-c5cccc(Cl)c5)cc4)C(C)C3=O)nn2)cc1 (stereo unspecified),activation,[1],-2.68%
same,inhibition,[2],13.6%
same,inhibition,[3],-1.87%
Cc1ccc(-c2cnc(NC(=O)CCC(=O)N(C)Cc3ccccc3)n2C)cc1,activation,[1],0.12%
same,inhibition,[2],-0.61%
same,inhibition,[3],-6.89%
O=C(COC(=O)CCC(=O)c1cccs1)NCc1ccco1,activation,[1],11.5% (active)
same,inhibition,[2],-58.1%
same,inhibition,[3],19.2% (active)
COc1cc(/C=C2\CCCc3c2nc2ccccc2c3C(=O)O)cc(Cl)c1O,activation,[1],-1.15%
same,inhibition,[2],5.85%
same,inhibition,[3],-2.25%
Oc1cc(O)c2c(c1)OC(c1ccc(O)c(O)c1)C(O)C2 (stereo unspecified),activation,[1],10.4% (active)
same,inhibition,[2],-52.5%
same,inhibition,[3],-0.79%
COc1ccccc1-c1cc(C(=O)NCCCn2ccnc2)no1,activation,[1],1.02%
same,inhibition,[2],-3.78%
same,inhibition,[3],-0.05%
COc1cc(NC(=O)COC(=O)c2ccc([N+](=O)[O-])s2)cc(OC)c1OC,activation,[1],-0.28%
same,inhibition,[2],1.01%
same,inhibition,[3],51.5% (active)
CC1(C(=O)NS(=O)(=O)c2ccccc2)CCN1C(=O)Cc1ccc(-c2ccccc2)cc1 (stereo unspecified),activation,[1],-0.39%
same,inhibition,[2],2.02%
same,inhibition,[3],1.27%
COc1c(O)cc2oc(-c3ccc(O)c(O)c3)cc(=O)c2c1O,activation,[1],16.2% (active)
same,inhibition,[2],-81.9%
same,inhibition,[3],89.6% (active)
COc1ccc(C2CC(c3cccs3)=NN2C(=O)COC(=O)c2cc3ccccc3cc2O)cc1OC (stereo unspecified),activation,[1],-0.23%
same,inhibition,[2],1.12%
same,inhibition,[3],-6.48%
CN(C)/C=C/C(=O)c1cnc2sccn2c1=O,activation,[1],0.96%
same,inhibition,[2],-3.51%
same,inhibition,[3],1.19%
C=CCn1c(=S)[nH]c2scc(-c3ccco3)c2c1=O,inhibition,[4],78.1% (active)
same,inhibition,[5],23.3%
same,inhibition,[6],37.9%
same,inhibition,[7],14.1%
same,activation,[1],4.85%
same,inhibition,[2],-24.4%
same,inhibition,[3],75.9% (active)
CCOC(=O)c1c(C)oc2cc(Sc3ccccc3)c(O)c(O)c12,inhibition,[8],5.29%
same,activation,[1],0.78%
same,inhibition,[2],-2.84%
same,inhibition,[3],-5.02%
CC(=NCc1ccc2c(c1)OCO2)C1=C(O)c2ccccc2C1=O,activation,[1],0.56%
same,inhibition,[2],-2.08%
same,inhibition,[3],-0.38%
